# Test results as given in PubChem BioAssay.
# The other results are listed elsewhere or left out. Active and inactive are the calls of the source. Unless noted, how the calls were made is not given here.
# Legend:
# [1] = inhibition of Brca1/Bard1 split-luciferase complementation, confirmation, counter-screen for Mdm2/MdmX interaction inhibitor project, luminescence, single concentration (AID 504668); conditions: Brca1/Bard1 bimolecular luciferase complementation counterscreen, at 8 µM, stronger effect = higher value
# PEG-3 [2] = target: PEG-3 (UniProt Q6IN02); assay: Peg3 promoter luciferase inhibitors, potency, dose response, cell-based, HeLa, CREF/GAPDH counter-screen panel (AID 624167); conditions: CREF/GAPDH counter-screens; HeLa PEG-Prom luciferase reporter, overnight, run 1, dose range 1, at 100 µM (top of the series) unless noted
# PEG-3 [3] = target: PEG-3 (UniProt Q6IN02); assay: as above; conditions: CREF/GAPDH counter-screens; HeLa PEG-Prom luciferase reporter, overnight, run 2, dose range 1, at 100 µM (top of the series) unless noted
# Rat fibroblasts (CREF) [4] = assay: as above; conditions: CREF/GAPDH counter-screens; run 1, dose range 1, at 100 µM (top of the series)
# Rat fibroblasts (CREF) [5] = assay: as above; conditions: CREF/GAPDH counter-screens; run 2, dose range 1, at 100 µM (top of the series)
# [6] = target: Tumor necrosis factor receptor superfamily member 10B (Homo sapiens) (UniProt O14763); assay: caspase-8 TRAIL sensitization, hit retest, confirmation, cell-based, NB7+caspase-8, with/without TRAIL, luminescence panel (AID 651596; in the data active means activity above about 50%); conditions: NB7 neuroblastoma + caspase-8, TRAIL sensitization, luminescence viability, with TRAIL, mean of runs, at 10 µM, stronger effect = higher value
# [7] = as above; conditions: NB7 neuroblastoma + caspase-8, without TRAIL, luminescence viability, without TRAIL, mean of runs, at 10 µM
# [8] = inhibitors of PAF-induced NFkB signaling in CF airway cells, dose response, cell-based, uHTS hits, panel, cytotoxicity readout (AID 624344); conditions: CF bronchial epithelial cells, PAF-induced NFkB reporter inhibition, with PAF, run 1; at 79 µM (top of the series) unless noted
# [9] = as above; conditions: CF bronchial epithelial cells, PAF-induced NFkB reporter inhibition, with PAF, run 2; at 79 µM (top of the series) unless noted
# [10] = HIF-2a reporter inhibitor retest, confirmation, luminescence, 786-0 RCC cells (AID 651580;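 active means mean inhibition across four replicates of at least 40 percent at the single tested concentration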); conditions: HIF-2a luciferase reporter luminescence, overnight, at 18.8 µM, stronger effect = higher value
# [11] = HIF-1a luciferase reporter signal reduction – MiaPaCa-2 cells, single concentration, counter-screen for HIF-2a inhibitor project, confirmation (AID 651589;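 active means mean inhibition of the reporter signal across four replicates at the single tested dose of 50% or more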); conditions: MiaPaCa-2 HIF-1a luciferase reporter, desferoxamine, overnight; at 18.8 µM; stronger effect = higher value
# PEG-3, sequence (Q6IN02 whole entry, looked up): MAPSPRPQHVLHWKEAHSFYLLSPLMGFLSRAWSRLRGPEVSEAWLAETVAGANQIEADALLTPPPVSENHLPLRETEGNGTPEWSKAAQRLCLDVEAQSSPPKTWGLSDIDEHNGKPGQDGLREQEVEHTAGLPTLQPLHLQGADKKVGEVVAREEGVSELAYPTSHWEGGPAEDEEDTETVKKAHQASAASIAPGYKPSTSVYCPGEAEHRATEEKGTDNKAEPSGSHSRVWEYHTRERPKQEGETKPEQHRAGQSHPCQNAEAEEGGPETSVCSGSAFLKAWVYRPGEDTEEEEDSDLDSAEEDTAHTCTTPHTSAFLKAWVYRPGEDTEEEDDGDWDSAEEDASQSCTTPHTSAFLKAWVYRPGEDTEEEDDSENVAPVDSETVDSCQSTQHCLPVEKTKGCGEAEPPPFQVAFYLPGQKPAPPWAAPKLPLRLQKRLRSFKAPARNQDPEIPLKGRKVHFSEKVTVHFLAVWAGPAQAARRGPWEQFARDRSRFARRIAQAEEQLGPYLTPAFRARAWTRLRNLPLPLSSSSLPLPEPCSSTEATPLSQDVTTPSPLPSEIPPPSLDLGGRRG
# Tumor necrosis factor receptor superfamily member 10B (Homo sapiens), sequence (O14763 whole entry, looked up): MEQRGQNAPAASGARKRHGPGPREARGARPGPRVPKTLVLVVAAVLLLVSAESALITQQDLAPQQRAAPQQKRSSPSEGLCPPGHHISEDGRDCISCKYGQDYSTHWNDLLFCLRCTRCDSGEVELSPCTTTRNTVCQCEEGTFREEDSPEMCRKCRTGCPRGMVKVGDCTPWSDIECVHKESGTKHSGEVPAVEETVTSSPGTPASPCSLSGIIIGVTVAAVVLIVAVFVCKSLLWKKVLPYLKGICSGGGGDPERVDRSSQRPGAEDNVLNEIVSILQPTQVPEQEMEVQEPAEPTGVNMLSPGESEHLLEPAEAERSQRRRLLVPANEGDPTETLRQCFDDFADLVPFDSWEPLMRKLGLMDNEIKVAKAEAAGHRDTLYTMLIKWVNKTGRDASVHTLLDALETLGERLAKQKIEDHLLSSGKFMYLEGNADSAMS
compound,measurement,setting,value
Cc1nc2cc(-c3ccccc3)sc2c(=O)n1N,inhibition,[1],30% (active)
same,inhibition,PEG-3 [2],102%
same,inhibition,PEG-3 [3],97.8%
same,inhibition,Rat fibroblasts (CREF) [4],93.7%
same,inhibition,Rat fibroblasts (CREF) [5],92%
same,activity,[6],73.1%
same,activity,[7],73.6%
O=C(Nc1ccc(N2CCOCC2)cc1)c1cnsn1,inhibition,[1],32.1% (active)
same,inhibition,PEG-3 [2],96.4%
same,inhibition,PEG-3 [3],98.9%
same,inhibition,Rat fibroblasts (CREF) [4],97.9%
same,inhibition,Rat fibroblasts (CREF) [5],60.2%
same,activity,[6],78.7%
same,activity,[7],75.9%
CN(C)CCCN(C(=O)c1ccc(C(=O)c2ccccc2)cc1)c1nc2cc3c(cc2s1)OCO3,inhibition,[1],31.7% (active)
same,inhibition,PEG-3 [2],99.4%
same,inhibition,PEG-3 [3],102%
same,activity,[6],46.7%
same,activity,[7],54.3%
COC(=O)c1nn(-c2ccc3c(c2)CCN3C(C)=O)cc1O,inhibition,[1],31% (active)
same,inhibition,PEG-3 [2],96.2%
same,inhibition,PEG-3 [3],97.9%
same,inhibition,Rat fibroblasts (CREF) [4],99.1%
same,inhibition,Rat fibroblasts (CREF) [5],99.2%
same,activity,[6],86.6%
same,activity,[7],85.3%
COc1ccc(-c2cncnc2-c2ccc(OC)cc2O)cc1,inhibition,[1],27.2% (active)
same,inhibition,[8],101%
same,inhibition,[9],93.5%
CCCN(CCC)c1ncnc2nc[nH]c12,inhibition,[1],34.6% (active)
same,inhibition,[8],109%
same,inhibition,[9],108%
C/C(=N\NC(=O)c1c(C)nc2ccccn12)c1ccc(O)cc1O,inhibition,[1],33.7% (active)
same,inhibition,PEG-3 [2],66.9%
same,inhibition,PEG-3 [3],48.1%
same,inhibition,Rat fibroblasts (CREF) [4],49.2%
same,inhibition,Rat fibroblasts (CREF) [5],56.5%
CC(C)(C)c1ccc(C(=O)O/N=C(\N)c2ccccn2)cc1,inhibition,[1],28% (active)
same,inhibition,PEG-3 [2],102%
same,inhibition,PEG-3 [3],99%
same,inhibition,Rat fibroblasts (CREF) [4],101%
same,inhibition,Rat fibroblasts (CREF) [5],99.9%
same,activity,[6],99.8%
same,activity,[7],99.8%
COc1ccc(-c2nsc3c(N4CCCCC4C)ncnc23)cc1 (stereo unspecified),inhibition,[1],24.8% (active)
same,inhibition,PEG-3 [2],89.7%
same,inhibition,PEG-3 [3],93.5%
same,activity,[6],86.8%
same,activity,[7],87.7%
O=C(CCSc1nc2ccccc2s1)N/N=C/c1c(O)ccc2ccccc12,inhibition,[1],31.6% (active)
same,inhibition,PEG-3 [2],58.9%
same,inhibition,PEG-3 [3],82.3%
same,inhibition,Rat fibroblasts (CREF) [4],40.6%
same,inhibition,Rat fibroblasts (CREF) [5],38%
CCN(CC)S(=O)(=O)c1ccc(NC(=O)Nc2cccc(C(F)(F)F)c2)cc1,activity,[6],82.6%
same,activity,[7],71.3%
Cc1[nH]nc2nc(SCC(=O)NCCC3=CCCCC3)n(-c3ccc(Br)cc3)c(=N)c12,activity,[6],58.5%
same,activity,[7],88.4%
Cc1ccc(-c2nn(C(C)(C)C)c3ncnc(N)c23)cc1,inhibition,[1],30.7% (active)
same,inhibition,[10],70.1% (active)
same,inhibition,[11],93.8% (active)
N#CC1(NC(=O)Cn2ncc(Cl)c(Cl)c2=O)CCCCC1,inhibition,[1],29.6% (active)
same,activity,[6],98.5%
same,activity,[7],99.2%
COC(=O)C1=C(C)N(Cc2ccccc2)C(=NCC(C)C)N[C@H]1c1cccc(C(F)(F)F)c1,inhibition,[1],26.2% (active)
same,activity,[6],25.1%
same,activity,[7],6.62%
CC(C)(C)c1ccc(C(=O)O/N=C(\N)c2ccccc2)cc1,inhibition,[1],23.3% (active)
same,activity,[6],99.4%
same,activity,[7],99.6%
Cc1ccc2nc(/C(C#N)=C\c3ccc([N+](=O)[O-])o3)[nH]c2c1,inhibition,[1],29.9% (active)
same,activity,[6],95.6%
same,activity,[7],99%
N#Cc1nc(NCC(F)F)nc(Nc2cc(F)cc(F)c2)n1,inhibition,[1],28% (active)
same,activity,[6],63.2%
same,activity,[7],71.3%
CCCCn1c(CCl)nc2cc(S(=O)(=O)N3CCOCC3)ccc21,inhibition,[1],30.4% (active)
same,activity,[6],92.6%
same,activity,[7],76.2%
NC(=O)c1oc2ccccc2c1NC(=O)c1ccc([N+](=O)[O-])o1,inhibition,[1],31.8% (active)
same,activity,[6],69.1%
same,activity,[7],96.5%
Cc1ccc(C)c(C(=O)Cn2ncc(Cl)c(Cl)c2=O)c1,inhibition,[1],31.7% (active)
same,activity,[6],99.7%
same,activity,[7],99.3%
Cn1ncc2c(O/N=C(\N)c3ccc(C(F)(F)F)cc3)ncnc21,inhibition,[1],24.2% (active)
same,activity,[6],98.8%
same,activity,[7],98.8%
CC(NC(=O)Nc1nnc(C(F)(F)F)s1)(C(F)(F)F)C(F)(F)F,inhibition,[1],32.9% (active)
same,activity,[6],43.9%
same,activity,[7],43.1%
O=C(Nc1ccc(OC(F)F)cc1)Nc1cccc(C(F)(F)F)c1,inhibition,[1],24.4% (active)
same,activity,[6],85.3%
same,activity,[7],69.6%
O=C(Nc1ccc2c(c1)OCCO2)c1cccc2nc3ccccc3nc12,inhibition,[1],27.6% (active)
same,activity,[6],59.7%
same,activity,[7],77.5%
O=C(C[C@@H]1C/C=C/CC[C@H](Cc2ccc(F)cc2)C(=O)OC[C@@H](Cc2ccccc2)NC1=O)N[C@H](CO)Cc1ccccc1,inhibition,[1],29.8% (active)
same,activity,[6],87.7%
same,activity,[7],95.8%
O=C(/C=C/c1ccccc1)NC(NC(=S)Nc1ccc(Cl)cc1)C(Cl)(Cl)Cl (stereo unspecified),inhibition,[1],23.7% (active)
same,activity,[6],37.1%
same,activity,[7],30.2%
CC1CCc2c(sc3nc(C(C)(C)C)nc(N4CCN(C(=O)CCl)CC4)c23)C1 (stereo unspecified),inhibition,[1],34.8% (active)
same,activity,[6],98.8%
same,activity,[7],99.2%
